The panel holds about 79,000 compounds, 15% with a hit somewhere; the sample as a whole holds those more often. Values without a mark were called inactive. Active and inactive are the calls of the source. Rule as the data show it: active = growth inhibition above about 70%; inactive = the rest.
Legend:
[1] = NCI Yeast Anticancer Drug Screen. Data for the rad50 strain (AID 155);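 also: 0% = growth of vehicle-only cultures of the same strain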; conditions: S. cerevisiae rad50 strain growth inhibition; at 50.0 µM; active compounds read high
Summary of the method: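 Yeast carrying a defined DNA repair defect were exposed to test compounds, and growth was compared with vehicle-treated controls to give percent inhibition.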

[2] = NCI Yeast Anticancer Drug Screen. Data for the mec2-1 strain (AID 157); conditions: S. cerevisiae mec2-1 strain, at 50.0 µM, active compounds read high
Summary of the method: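 Compounds were applied to mec2-1 yeast cells. Their growth was then compared with that of vehicle-treated cultures to give growth inhibition.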

[3] = NCI Yeast Anticancer Drug Screen. Data for the sgs1 mgt1 strain (AID 161);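 also: 0% = growth of cultures given vehicle only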; conditions: S. cerevisiae sgs1 mgt1 strain, at 50.0 µM, active compounds read high
Summary of the method: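 Percent growth inhibition was derived by comparing compound-exposed mutant yeast with vehicle-exposed cultures. The strain carries alterations in DNA damage repair.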

[4] = NCI Yeast Anticancer Drug Screen. Data for the cln2 rad14 strain (AID 165);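 also: 0% = growth equal to vehicle treated cultures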; conditions: S. cerevisiae cln2 rad14 strain, at 50.0 µM, active compounds read high
Summary of the method: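 Strain: cln2 rad14 yeast, altered in cell cycle control and DNA damage repair. Read-out: growth inhibition vs vehicle.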

[5] = NCI Yeast Anticancer Drug Screen. Data for the bub3 strain (AID 167); conditions: S. cerevisiae bub3 mutant strain, at 50.0 µM, active compounds read high
Summary of the method: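 Compounds were applied to a genetically altered yeast strain carrying a cell-cycle control defect. Growth inhibition was scored against vehicle-treated controls.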

[6] = NCI Yeast Anticancer Drug Screen. Data for the mlh1 rad18 strain (AID 175); conditions: S. cerevisiae mlh1 rad18 strain growth inhibition; at 50.0 µM; active compounds read high
Summary of the method: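 A repair-deficient yeast strain is exposed to test compound, and growth is scored relative to vehicle-treated controls.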

SMILES | growth inhibition [1] | growth inhibition [2] [%] | growth inhibition [3] [%] | growth inhibition [4] [%] | growth inhibition [5] | growth inhibition [6] [%]
Nc1nc(SCC(=O)O)nc2nc[nH]c12 | -0.15% | 3.15 | -13.3 | -32 | -7.5% | 4.95
CC(=O)NCC(O)C(O)C(O)C(O)COC(=O)c1ccccc1 (configuration not stated) | 6.6% | -1.25 | 19.2 | -6.45 | -2.15% | -5
COc1ccc(C(C#N)C(=O)CCC(=O)C(C#N)c2ccc(OC)c(OC)c2)cc1OC (configuration not stated) | 28.3% | 2.9 | -8.65 | -15.3 | -2.8% | 26.8
c1ccc(-c2nc(-c3ccccc3)n3nc4c(c3c2-c2ccccc2)CCCCCC4)cc1 | -6.65% | 5.65 | -19.6 | -8.55 | -0.35% | 0.2
C[C@]1(CO)[C@H]2CC[C@@]34C=C[C@@](CO)(CC[C@H]3[C@]2(C)CC[C@H]1O)C4 | 5.45% | 1.05 | 39.6 | 6.4 | 11.7% | -48.4
O=C(CN1C(=O)c2ccccc2C1=O)NC1(C(=O)O)CCCC1 | -3.25% | -14 | -27.9 | -2.65 | -30.8% | -0.15
S=c1[nH]c(=S)c2nnn(-c3ccccc3)c2[nH]1 | -47% | -38 | -31.5 | -25.9 | -47.9% | -34
COc1cc2c(c(OC)c1OC)-c1ccc(SC)c(=O)cc1[C@@H](NC(=O)C(F)(F)F)CC2 | 11.1% | -53.7 | -18.1 | -13.8 | -12.7% | -4.75
COC(=O)CNN | -6.05% | -19.4 | -14.8 | -25.1 | -7.25% | 7.9
CCCCCCC(c1c(O)cc(C)[nH]c1=O)c1c(O)cc(C)[nH]c1=O | -6.55% | -8.5 | 9.55 | -8.4 | -12.8% | -11.9
CCn1c(=O)c2c3ccc(O)cc3[nH]c2c2ccc(O)cc21 | -63.7% | -74.6 | -4.8 | -14.6 | -23.8% | -43.5
CCCCN=C1NS(=O)(=O)c2ccccc21 | 15.5% | -11.5 | 13.2 | -8.15 | 0% | -0.6
CC(=O)NC1=NC(=O)/C(=C/c2ccc(/C=C3/C(=O)N=C(NC(C)=O)N3C)cc2)N1C | -20.6% | 11 | 14.4 | 35.6 | -9.05% | -27.2
CC(=O)OCC1OC(n2c(Br)nc3c2c(=O)n(C)c(=O)n3C)C(OC(C)=O)C1OC(C)=O (configuration not stated) | -19.9% | -1.3 | -14.3 | -7.95 | -0.95% | 0.25
O=C(CC1C(=O)Nc2ccccc2S1(=O)=O)Nc1cc(Cl)ccc1Cl (configuration not stated) | 0.15% | -30.8 | 7.25 | 15.1 | 4.5% | -12.3
O=c1oc(Cl)cc2oc(=O)n(-c3ccccc3)c(=O)c12 | 10.8% | 7 | 18.8 | -3.15 | -9.25% | 9.45
CCCCCC1CCN(C(=O)c2ccc(N)cc2)CC1 | 90% (active) | 52.8 | 44.8 | 49 | 94.4% (active) | 42.7
COc1ccc(Cc2cc3c(cc2OCC(=O)Nc2ccccn2)OCO3)cc1 | 22.2% | -1.95 | 6.25 | 19.3 | -3% | 8.1
COc1ccc(C(O)C(NCCO)c2ccccc2)cc1 (configuration not stated) | -1.3% | -19.5 | 4.8 | 7.15 | -3.85% | 7.85

SMILES | growth inhibition [1] | growth inhibition [2] [%] | growth inhibition [3] [%] | growth inhibition [4] [%] | growth inhibition [5] | growth inhibition [6] [%]
Cc1cc(C)nc(NS(=O)(=O)c2ccc(NC(=O)C(Cl)(Cl)Cl)cc2)n1 | -34% | -24.6 | -35.4 | -13 | -42% | -39.8
Cc1cc(N(CCC#N)CCC#N)ccc1/C=C(\NC(=O)/C=C/c1ccccc1)NC(=O)Nc1ccc(Cl)cc1 | 13.5% | 2.75 | -17.9 | 10.8 | 12.5% | 29.2
CC(=O)OC(C)N(C(C)=O)c1ncc([N+](=O)[O-])s1 (configuration not stated) | -21.8% | 2.4 | -2.95 | -14.3 | 46.5% | 4.55
CN(C)c1ccc(-c2c3ccc(Cl)cc3nc3ccc(Br)cc23)cc1 | -1.3% | -1.9 | -18.1 | -4.3 | -1% | -8.9
Cc1ccc(C(=O)c2ccccc2Cc2ccc3ccccc3c2)cc1 | 13.8% | 0.8 | 6.3 | 1.35 | 61.2% | -0.25
CC(=O)NC(NCCN)(c1ccccc1)c1ccccc1 | -9.7% | -26.4 | -8.1 | 11.6 | 9.6% | -8.45
O=C(Nn1cnc2ccccc2c1=O)c1ccc(NC(=S)Nc2ccccc2)cc1 | 63.5% | -16.4 | 52.7 | -27.8 | -1.45% | 7.5
CC1(C)C2CCC(CCOC(=O)COc3ccc(Cl)cc3)C1C2 (configuration not stated) | -9.45% | 5.5 | 12.1 | -44.2 | 3.15% | 12.6
CCOC(=O)NN(C(=O)OCC)C(C(=O)C1=CCCCC1)N(NC(=O)OCC)C(=O)OCC | -9.95% | -1.15 | 4.5 | 0.2 | 0.3% | -2.85
Cc1ccccc1SCC(N)=O | 6.55% | 9.1 | -0.85 | -12.1 | 5.35% | -0.7
CCc1ccccc1OCC1CO1 (configuration not stated) | 10.9% | 3.5 | 11.2 | 2.2 | -11.9% | 18.2
CC(=O)OCCOCCCl | -12.8% | 20.2 | 1.5 | -13.3 | 19.2% | 12.1
COC(=O)C(C)(Cc1ccc2c(c1)nnn2C(C)=O)NC(C)=O (configuration not stated) | -11.4% | -1.25 | -4.15 | -2.45 | 22.6% | -51.9
Fc1ccc(-c2ccc(Br)cc2)cc1 | 3.95% | 3.4 | 2.05 | -44 | 17% | -3.65
COc1cccc2c1[C@]1(O)C(O)CCCC21 (some centres not stated) | -43.6% | -6.6 | -60.6 | 5.95 | -31.9% | -35.7
C=CCCCCCC(O)C(O)C/C=C\C/C=C\CC (configuration not stated) | 18.4% | 4.6 | 22.8 | -1.35 | 15.5% | 27.2
C[N+](C)(C)C12CCC(CC1)C1([N+](C)(C)C)CCC2CC1 | 4.2% | 21.4 | 17.2 | -10.2 | 4.45% | 22.1
O=[N+]([O-])c1cccc(/C=C/C=C/c2ccc(Cl)c(Cl)c2)c1 | 7.65% | 9.3 | 30.3 | 3.65 | 28.2% | 4.1
